Only a selection was taken, and hits are over-represented in it overall.
Dicer processing: inhibitors of Dicer pre-microRNA processing, primary screen, biochemical, cat-ELCCA, chemiluminescence | 47,000 tested, 6% active | Endoribonuclease Dicer (Homo sapiens), Q9UPY3 | AID 1347074, 2019 | cat-ELCCA pre-miR-21 Dicer processing; active compounds read high | z-score at 25 µM; in the data active means z-score above about 3, passing the limit was not always enough;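 further: plate controls were vehicle for no effect and no enzyme for full effect; higher signal means more uncleaved substrate so more Dicer inhibition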
Target sequence (Q9UPY3 whole entry, looked up): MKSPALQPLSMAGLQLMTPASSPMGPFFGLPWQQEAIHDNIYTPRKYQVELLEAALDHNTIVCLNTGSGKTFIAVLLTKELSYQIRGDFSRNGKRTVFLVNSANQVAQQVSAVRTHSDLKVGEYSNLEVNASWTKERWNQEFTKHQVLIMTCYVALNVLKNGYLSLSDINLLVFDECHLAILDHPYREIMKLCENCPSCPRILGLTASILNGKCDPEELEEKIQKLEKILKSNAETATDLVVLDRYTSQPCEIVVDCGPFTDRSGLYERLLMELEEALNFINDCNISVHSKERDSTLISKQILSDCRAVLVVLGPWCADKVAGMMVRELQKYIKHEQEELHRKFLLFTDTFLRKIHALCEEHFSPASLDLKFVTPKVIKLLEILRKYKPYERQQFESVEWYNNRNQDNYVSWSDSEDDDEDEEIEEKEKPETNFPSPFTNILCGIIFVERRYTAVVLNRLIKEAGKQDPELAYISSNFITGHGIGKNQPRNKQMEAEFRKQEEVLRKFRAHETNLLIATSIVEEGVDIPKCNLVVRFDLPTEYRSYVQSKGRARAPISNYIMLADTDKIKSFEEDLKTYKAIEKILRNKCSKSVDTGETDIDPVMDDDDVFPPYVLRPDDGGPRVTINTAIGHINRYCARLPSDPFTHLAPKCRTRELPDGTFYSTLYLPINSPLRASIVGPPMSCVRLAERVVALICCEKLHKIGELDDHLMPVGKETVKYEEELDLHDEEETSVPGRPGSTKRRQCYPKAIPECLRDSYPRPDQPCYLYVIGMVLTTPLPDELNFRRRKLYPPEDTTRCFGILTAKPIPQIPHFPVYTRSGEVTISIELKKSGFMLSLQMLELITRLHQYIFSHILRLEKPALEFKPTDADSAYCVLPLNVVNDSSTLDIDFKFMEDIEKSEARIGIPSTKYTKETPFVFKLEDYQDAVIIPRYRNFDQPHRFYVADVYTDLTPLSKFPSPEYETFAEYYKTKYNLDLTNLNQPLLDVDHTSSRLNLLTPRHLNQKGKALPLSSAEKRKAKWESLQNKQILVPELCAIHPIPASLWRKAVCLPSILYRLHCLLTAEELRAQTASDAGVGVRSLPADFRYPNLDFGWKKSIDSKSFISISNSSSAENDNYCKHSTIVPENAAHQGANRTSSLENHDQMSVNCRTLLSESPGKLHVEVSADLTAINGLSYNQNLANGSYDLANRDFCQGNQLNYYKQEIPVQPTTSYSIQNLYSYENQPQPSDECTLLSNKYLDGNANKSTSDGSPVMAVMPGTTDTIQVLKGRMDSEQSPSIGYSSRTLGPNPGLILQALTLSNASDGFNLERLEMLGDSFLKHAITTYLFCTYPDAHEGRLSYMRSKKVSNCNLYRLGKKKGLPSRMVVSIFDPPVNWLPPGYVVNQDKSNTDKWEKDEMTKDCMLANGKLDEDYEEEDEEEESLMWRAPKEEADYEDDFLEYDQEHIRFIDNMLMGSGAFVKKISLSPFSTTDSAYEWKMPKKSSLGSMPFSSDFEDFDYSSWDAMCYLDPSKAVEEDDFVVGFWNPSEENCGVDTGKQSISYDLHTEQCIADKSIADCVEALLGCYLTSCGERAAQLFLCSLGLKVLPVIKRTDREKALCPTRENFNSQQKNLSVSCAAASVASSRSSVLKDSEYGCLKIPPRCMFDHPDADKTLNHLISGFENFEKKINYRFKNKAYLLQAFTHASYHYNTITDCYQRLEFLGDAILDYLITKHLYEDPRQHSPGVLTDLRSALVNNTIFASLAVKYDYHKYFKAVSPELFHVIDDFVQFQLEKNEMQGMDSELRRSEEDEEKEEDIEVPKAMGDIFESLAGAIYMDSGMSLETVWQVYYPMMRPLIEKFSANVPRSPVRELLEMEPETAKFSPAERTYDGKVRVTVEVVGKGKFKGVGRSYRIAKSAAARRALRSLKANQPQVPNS
Numbers without * were called inactive.

SMILES | Dicer processing
CCc1c(O)nc(SCCN(CC)CC)[nH]c1=O | 0
O=C(O)c1ccccc1C(=O)c1ccc(-c2ccccc2)cc1 | -0.68
COC(=O)c1c(NC(=O)c2c(OC)cccc2OC)sc2c1CCC2 | 1.5
CCOC(=O)c1nnn(Cc2ccccc2Cl)c1N | 9.8
O=C(c1ccc(Cl)cc1)N1CCSC1=S | -1.4
COC(=O)c1sc2ccccc2c1OS(=O)(=O)c1ccc(C)cc1 | -1.9
CCC1(C)CC(=O)N(c2cc(C(F)(F)F)cc(C(F)(F)F)c2)C(=O)C1 | -0.17
N#Cc1c(-c2ccc(F)cc2)c2c([nH]c1=O)-c1ccccc1CC2 | 0.96
FC(F)(F)c1ccc(C2=NCCO2)cc1 | 4.8*
CCS(=O)(=O)Nc1cc2c(C(=O)O)c(C)n(S(=O)(=O)CC)c2cc1OC | -2
CN1CCOC(c2ccccc2)c2ccccc2C1 (centres undefined) | 0.53
O=C(c1cccnc1)N1CCN(c2ccc3ccccc3n2)CC1 | 4.2*
CN(C)c1ccc(C=C2C(=O)N(c3ccccc3)C(=S)N(c3ccccc3)C2=O)cc1 | -1.6
Cc1onc(-c2c(Cl)cccc2Cl)c1N | -1
COc1ccccc1CNc1nc2ccccc2n1CCN1CCOCC1 | 6.2*
CCC(=O)N1c2ccccc2-c2nnc(SC)nc2OC1c1ccccc1 (centres undefined) | 0.35
NC(N)=NC(N)=Nc1ccc(F)cc1F | -0.23
COC(=O)C1=C(C)NC2=C(C(=O)CC(c3ccccc3)C2)C1c1ccccn1 (centres undefined) | 2.3
CCCCc1nc2ccccc2n1CC(=O)O | -1.3
Cc1ccc(C2Nn3c(C)nnc3SC2C(=O)Nc2ccc(Br)cc2Cl)cc1 (centres undefined) | -0.78
O=C(Cn1nnc(N2CCOCC2)n1)c1ccc(Cl)cc1 | -0.12
COc1cccc2c1OC(c1cccs1)N1N=C(c3ccccc3O)CC21 (centres undefined) | 1.3
COc1ccc(OC)c(C2C3=C(CC(C)(C)CC3=O)NC3=C2C(=O)c2ccccc23)c1 (centres undefined) | 0.33
Cn1c(=O)c2c(nc(NCCO)n2Cc2cccc3ccccc23)n(C)c1=O | 3.1*
CC1=CC(C)(C)N(C(=O)Nc2ccc(C)cc2)c2ccc(C)cc21 | -0.67
SMILES | Dicer processing
Cc1ccc(-n2c(-c3ccccc3)c[n+]3c2CCCCC3)cc1 | -1.5
O=C1/C(=C/c2ccco2)CC/C1=C\c1ccco1 | 31*
O=C(Nc1ccccc1C(F)(F)F)N1CCCN(c2ncccc2C(F)(F)F)CC1 | -0.45
O=C(O)C1C2C=CC(C2)C1C(=O)NCc1ccccn1 (centres undefined) | -1.3
O=C(c1ccccc1)c1cccn1S(=O)(=O)c1cc(C(F)(F)F)cc(C(F)(F)F)c1 | 0.94
Fc1ccc(NCc2ccc3c(c2)OCO3)cc1 | 323
COc1ccc(-c2noc(CSc3nc4ccc(C)cc4[nH]3)n2)c(OC)c1 | 0.42
CCn1cc(C(=O)O)c(=O)c2cc3c(cc21)OCO3 | -0.39
Cc1ccnc(NC(c2ccc(C)s2)c2ccc3cccnc3c2O)c1 (centres undefined) | 0.85
CCCCCCNC(=O)NCCC(=O)O | -1.2
Cc1cc(=O)[nH]n(-c2ccccc2)c1=O | 2
C=CCOc1cccc(C(Nc2cccc(C)n2)c2ccc3cccnc3c2O)c1 (centres undefined) | 1.4
O=C(/C=C/Sc1nc2ccccc2s1)c1ccc(Cl)cc1 | 0.85
Cn1c(-c2ccccc2)cnc1NCc1cc(Br)ccc1F | 1.1
CC(C)(C)n1cnnc1Sc1ccc(C(F)(F)F)cc1[N+](=O)[O-] | -0.25
Cc1c(S(=O)(=O)Nc2ccc3c(c2)OCCO3)sc2ccc(Cl)cc12 | 0.83
Cc1cc(-c2nnc(SCC(=O)c3ccc4c(c3)OCCO4)o2)no1 | -1.3
C=CCn1c(=O)c(C(=O)Nc2cccc(O)c2)c(O)c2ccccc21 | 11*
CCOC(=O)c1c[nH]c2c(-c3ccccc3)c(C(F)(F)F)sc2c1=O | 0.13
COc1ccc(OC)c(NS(C)(=O)=O)c1 | 1.5
CC(C)(C)C(=O)Nc1ncccc1C(=O)O | 2.8
CCCC(=O)Nc1sc2c(c1C(=O)OC)CCC2 | 0.71
COCCCNC(=S)N/N=C/c1ccc(O)cc1O | -2.7
CCOc1cccc(C(c2c[nH]c3ccccc23)c2c[nH]c3ccccc23)c1O | 6.4*
CCCCCOC(=O)C1=C(C)NC2=C(C(=O)CCC2)C1c1ccc(OC)c(OC)c1 (centres undefined) | -0.68
SMILES | Dicer processing
O=C1c2cccc3c(N4CCOCC4)ccc(c23)C(=O)N1CCO | -0.79
S=c1[nH]nc(Cc2n[nH]c(=S)n2-c2ccccc2)n1-c1ccccc1 | 3.3*
O=S(=O)(c1ccc(Br)cc1)N1CCN(C/C=C/c2ccccc2)CC1 | -0.37
N=C(N)SCc1ccc(F)cc1 | 0.2
CCSCCOC(=O)C1=C(C)NC2=C(C(=O)CC(c3ccccc3)C2)C1c1ccccc1F (centres undefined) | 4*
O=C(CC1(O)C(=O)Nc2ccc(Br)cc21)c1cccs1 (centres undefined) | -1.9
Cc1nn(-c2ccccc2)c2c1C(c1ccc(Cl)cc1)C1=C(CC(C)(C)CC1=O)N2 (centres undefined) | -0.18
S=C(NNC(=S)NC1CC2CCC1C2)NC1CC2CCC1C2 (centres undefined) | 1.9
Cc1ccc(C)c(-c2csc(N)n2)c1 | 3.6*
COc1ccc(C2C(C#N)=C(N)Oc3c2sc2ccccc32)cc1OC (centres undefined) | 0.06
CC1=CCC2C(=O)N(c3cc(C)on3)C(=O)C2C1 (centres undefined) | -0.01
CC(=O)c1sc(SC(C)C)c2c1CC(C)(C)CC2=O | 0.17
CC(Oc1cccc(Cl)c1)n1cncn1 (centres undefined) | -0.52
Fc1ccccc1Nc1nc(-c2ccccn2)cs1 | 1.7
COc1ccc(C(=O)c2oc3ccc(Cl)cc3c2N)cc1 | 0.05
COc1cc(/C=N/NC(=S)NC2CC3C=CC2C3)ccc1C (centres undefined) | 2.5
Fc1ccc(N=CNc2ccc(F)cc2F)c(F)c1 | -0.94
S=c1[nH]c(=S)c2cnc(N3CCOCC3)nc2[nH]1 | 3.4*
O=C1NC(=S)S/C1=C\c1ccc([N+](=O)[O-])s1 | -0.38
O=C(O)c1ccc(N2C(=O)C3C4c5ccccc5C(c5ccccc54)C3C2=O)cc1Cl (centres undefined) | 2.5
Nc1ccc(Br)cc1C(O)c1ccccc1 (centres undefined) | 1
COC(=O)c1sc(N2CCCC2)c(S(=O)(=O)C(C)C)c1N | -0.38
O=C(Oc1ccc2c(c1)oc(=O)c1ccccc12)c1ccccc1Cl | 8
O=C(O)CSCC(=O)Nc1cc(-c2ccccc2)[nH]n1 | -1.5
O=c1[nH]nc(Cc2ccccc2)c2ccccc12 | 4*
SMILES | Dicer processing
CC1=C(C(=O)OCC(C)C)C(c2ccc3c(c2)OCO3)C2=C(CC(c3ccccc3)CC2=O)N1 (centres undefined) | 0.61
Cc1nnc(SCC(=O)Nc2sc3c(c2C#N)CCCC3)s1 | 3.4*
CCOC(=O)N1CCC(NC(=O)Nc2ccc3c(c2)CCO3)CC1 | 5*
O=C1CSC(=Nc2cc(Cl)cc(Cl)c2)N1Cc1cccs1 | 1
Cc1ccc(N2CC(O)=C(c3nc4ccccc4c(=O)[nH]3)C2=N)c(C)c1 | -0.23
CC(C)(O)C#Cc1ccc(/C=N/Nc2c(Cl)cc(Cl)cc2Cl)cc1 | 2.5
c1ccc(CN2CCN(Cc3c[nH]c4ccccc34)CC2)cc1 | 6.9*
